Screening results deposited in PubChem by several laboratories.
In the library only some 1.8% were active in any assay of this set; here they are far more common.
APP 5UTR inh: inhibitors of APP translation via 5'UTR reporter, primary screen, APP 5'UTR luciferase, SH-SY5Y cells; SH-SY5Y APP 5'UTR-luciferase reporter, luminescence; inhibition, % at 2 µM; hit rate 0.82% among 190,000; AID 1285, 2008;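 active means inhibition above a set limit, derived from the sample mean plus 3 SD, cut at about 45% in these data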
BaF3 tox: parental Ba/F3 cell viability inhibition, counter-screen for JAK2V617F inhibitor project, murine pro-B, CellTiter-Glo luminescence; CellTiter-Glo ATP luminescence; inhibition, % at 5.6 µM; hit rate 1.1% among 220,000;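 active means inhibition above a per-campaign cutoff, the mean inhibition of all tested compounds plus 3 SD, cut at about 27% in these data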;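 further: 0% = DMSO wells and 100% = JAK Inhibitor I control wells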
IEC-6 tox-1: cytotoxicity in IEC-6 intestinal epithelial cells, primary screen, cytotoxicity control for KLF5 inhibitor project, cell-based, luminescence; IEC-6 cytotoxicity, luminescence viability; inhibition, % at 5 µM; hit rate 0.78% among 290,000; AID 1825, 2009; in the data active means inhibition above about 22%;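 further: 0% = plate median of test compound wells and 100% = cytotoxic reference compound wells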
Ba/F3 V617F tox: reduced viability of JAK2V617F-dependent Ba/F3 cells, primary screen, JAK2V617F inhibitor project, cell-based, Ba/F3 EpoR-JAK2V617F, luminescence; hit rate 1.1% among 220,000; ATP luminescence; AID 1446, 2008; inhibition, % at 5.6 µM;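 active means inhibition above the campaign mean plus 3 SD over all tested compounds, cut at about 24% in these data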;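 further: cytokine-independent growth of Ba/F3 cells driven by EpoR plus mutant JAK2; 0% = DMSO-treated cells and 100% = JAK inhibitor I control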
KLF5 inh: KLF5 expression inhibitors, primary screen, DLD-1 cells, luminescence; DLD-1 KLF5 promoter-luciferase reporter; inhibition, % at 5 µM; hit rate 0.23% among 290,000;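 active means inhibition above a per-plate limit of that plate's mean compound inhibition plus 3 SD, cut at about 60% in these data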;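 further: 0% = DMSO wells and 100% = LY294002 at 200 µM; higher means less KLF5 promoter-driven luciferase light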
KLF5 confirm: KLF5 expression inhibitors, confirmation, DLD-1 cells, luminescence; inhibition, % at 4 µM; DLD-1 KLF5 promoter firefly luciferase reporter; shares compounds with KLF5 inh; hit rate 79% among 610;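 active means inhibition above a set limit taken from the earlier primary screen, cut at about 63% in these data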;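 further: 0% = DMSO wells and 100% = LY294002 at 200 µM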
IEC-6 tox-2: cytotoxicity in rat IEC-6 cells, cytotoxicity control for KLF5 inhibitor project, cell-based, luminescence, triplicate; shares compounds with KLF5 inh; IEC-6 rat intestinal cells, viability luminescence; inhibition, % at 4 µM; hit rate 56% among 610; in the data active means inhibition above about 23%;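 further: cells exposed to compounds for 48 hours before viability read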
Numbers without * were called inactive; / = no result shown.

SMILES	APP 5UTR inh	BaF3 tox	IEC-6 tox-1	Ba/F3 V617F tox	KLF5 inh	KLF5 confirm	IEC-6 tox-2
Cc1cc(/C=N/Nc2ncnc(N)c2[N+](=O)[O-])c(C)n1-c1ccccc1	/	3	7	2	67*	97*	4
O=C(N/N=C/c1ccc([N+](=O)[O-])o1)c1cc(-c2ccncc2)nc2ccccc12	0	4	-5	-1	-1	/	/
COc1ccc(/C=C/c2nc3ccccc3n2C)cc1	19	31*	12	26*	68*	96*	34*
O=C(Nc1nccs1)c1cc2c(s1)CCCCC2	-37	7	9	-1	75*	70*	-1
C/C(=N\OCc1cccc(C(=O)O)c1)c1ccc(Cl)cc1	/	4	6	2	64*	51	-1
O=c1c2ccccc2[nH]c(=S)n1CCCN1CCN(c2ccccc2F)CC1	/	/	16	/	7	/	/
O=C(Oc1c(CN2CCOCC2)cc(Cl)c2cccnc12)c1cccs1	27	3	16	1	8	/	/
CC(C)NC(=O)Cn1c(SCC(=O)N2CCCCCC2)nc2ccccc21	0	2	6	3	5	/	/
Oc1c(Br)cc(Br)cc1/C=N/Nc1ccc(Cl)nn1	/	/	-4	/	102*	36	-4
CC1CCCCC1NC(=O)COc1ccc(-n2cnnn2)cc1 (stereo not drawn)	1	1	3	2	-1	/	/
O=C1[C@@H]2Cc3c([nH]c4ccccc34)C(c3ccccc3)N2C(=O)CN1C1CC1 (stereo partly drawn)	/	/	-11	/	0	/	/
CCCN1CCN(CCCNC(=O)c2ccc3nc(N4CCCCC4)sc3c2)CC1	/	/	0	/	-138	/	/
O=C(/C=C/c1ccccc1)Nc1cccc(C(=O)O)c1	64*	10	4	-2	102*	101*	1
O=C1C(Nc2ccccc2)=C(N2CCCCC2)C(=O)c2ccccc21	-10	102*	-3	98*	64*	73*	-12
COc1ccc(/C=C/c2nc3ccccc3c(=O)o2)cc1	/	/	8	/	71*	55	2
O=c1[nH]c(/C=C/c2ccc(Br)cc2)nc2ccccc12	/	/	1	/	-28	/	/
O=C(OCCN(C1=NS(=O)(=O)c2ccccc21)c1ccccc1Cl)c1ccc(Cl)cc1	6	4	-7	-3	-24	/	/
CCc1ccn2cc(-c3cc(-c4ccccc4)no3)nc2c1	/	-4	19	4	84*	82*	-2
Cc1ccc2nc(NC(=O)c3ccccn3)sc2c1	22	7	20	5	65*	87*	98*
COc1ccc(Nc2nc(-c3cc4cccc(OC)c4oc3=O)cs2)cc1	-24	5	4	2	16	/	/
Cn1ncc(Cl)c1C(=O)N1CCC(Cc2ccccc2)CC1	/	/	-2	/	-42	/	/
COc1ccccc1N1CCN(c2nc(C)nc3c2oc2ccccc23)CC1	93*	71*	80*	65*	67*	79*	64*
O=c1[nH]cnc2c1ncn2[C@@H]1C[C@@H](O)[C@H](CO)O1	/	/	-4	/	-26	/	/
COc1ccc(OCCCC(=O)NCC(C)C)cc1	/	6	-2	5	1	/	/
O=[N+]([O-])c1ccc(O)c(-c2cc(C(F)(F)F)nc(-c3ccccc3)n2)c1	/	/	13	/	82*	86*	41*
SMILES	APP 5UTR inh	BaF3 tox	IEC-6 tox-1	Ba/F3 V617F tox	KLF5 inh	KLF5 confirm	IEC-6 tox-2
CC(C)(C)C(=O)Nc1cc2nn(-c3ccccc3)nc2cc1Cl	-8	4	6	-2	83*	93*	9
O=C(COc1ccccc1C(=O)Nc1ccccc1)c1ccc(Br)cc1	-9	0	3	-3	3	/	/
Cc1ccc2[nH]c3c(N4CCN(Cc5ccc6c(c5)OCO6)CC4)ncnc3c2c1	-18	1	8	-3	-12	/	/
O=C(Nc1nc2cc3c(cc2s1)OCO3)C1=COCCO1	-75	15	21	11	78*	49	12
CCOc1ccc(S(=O)(=O)N2CCN(C(=O)c3ccncc3)CC2)cc1	/	/	1	/	-4	/	/
Cc1cccc(Nc2nc(N3CCCCC3)nc(N3CCCCC3)n2)c1	8	0	0	3	-7	/	/
O=c1[nH]c(Nc2ccc3c(c2)OCCO3)nnc1Cc1ccc(Cl)cc1	10	8	-5	2	-12	/	/
CC(C)(C)c1nc2sc3c(c2c(=O)o1)CCCC3	10	4	-3	2	69*	3	-6
Cc1ccc2[nH]c3c(N4CCN(Cc5ccccc5)CC4)ncnc3c2c1	-9	25	4	1	-16	/	/
O=C(Nc1ncc([N+](=O)[O-])s1)c1ccc2c(c1)OCO2	/	/	12	/	76*	55	36*
Nc1nc(OCC2CCCCC2)c2[nH]cnc2n1	/	/	/	/	-6	/	/
CC(=O)Nc1ccc(SCC(=O)c2cc(C)n(-c3ccccc3)c2C)cc1	-99	6	-9	-2	14	/	/
COc1ccc(CCNC(=O)COC(=O)/C=C/c2cc(OC)c(OC)c(OC)c2)cc1OC	-10	8	0	-1	-39	/	/
COc1ccc(N(C(=O)c2ccccc2C)S(=O)(=O)c2cccs2)cc1	93*	74*	72*	68*	66*	76*	62*
COc1ccc(OC)c(C2C3=C(COC3=O)Nc3cc4c(cc32)OCO4)c1 (stereo not drawn)	95*	91*	94*	96*	88*	92*	82*
Cc1sc(/N=C/c2ccccc2O)c(C#N)c1C	-9	3	-2	-2	-42	/	/
N/C(=N\OCc1ccc([N+](=O)[O-])cc1)c1ccccn1	-34	9	0	1	88*	97*	-3
NC(=O)CNC(=O)[C@@H]1CC2(CC(c3ccc(Cl)cc3)=NO2)CN1C(=O)c1ccccc1 (stereo partly drawn)	-3	1	-10	-1	-14	/	/
Cc1ccc(/C=C2/SC(=S)N(CCCC(=O)Nc3ccc(O)cc3)C2=O)cc1	63*	-2	5	1	67*	107*	7
Oc1c(Cl)cc(CN2CCCCC2)c2cccnc12	/	/	7	/	98*	92*	12
CCCc1nnc(NC(=O)c2nc(S(=O)(=O)Cc3cccc(C)c3)ncc2Cl)s1	/	/	7	/	4	/	/
COc1ccccc1NC1=C(N2CCCCC2)C(=O)c2ccccc2C1=O	-11	100*	11	101*	80*	90*	20
COc1ccc(-c2nc(-c3ccccn3)no2)cc1	46*	35*	28*	34*	110*	103*	45*
Cc1ccc(CNC(=O)CCS(=O)(=O)c2ccc3c(c2)CC(C)N3C(=O)C2CC2)cc1 (stereo not drawn)	/	/	15	/	20	/	/
CCN(CC1CCCN(CCc2cccc(OC)c2)C1)C(=O)c1ccoc1 (stereo not drawn)	/	/	0	/	-26	/	/
